The test system of this experiment is Vero E6 infected with SARS-CoV-2. Description: inhibition of SARS-CoV-2 cytopathic effect; higher = more antiviral protection, active = above 15. The settings on record: 48 h.

A number with no mark means an inactive call.

Turning to `C[C@]12CCC(=O)C=C1CC[C@@H]1[C@@H]2[C@@H](O)C[C@@]2(C)[C@H]1CC[C@]2(O)C(=O)CO` [hydrocortisone], the “inhibition of SARS-CoV-2 cytopathic effect” value (from here on “inhibition”) (1 nM) is -3.82%; the “inhibition” value (8.33 nM) is -3.12%; the “inhibition” value (100 nM) is -3.55%; the “inhibition” value (833.33 nM) is -4.8%; the “inhibition” value (10000 nM) is -3.51%.
In the same order, the values of `CN1CCN(Cc2ccc(-c3cnc4[nH]cc(-c5ccc6[nH]ccc6c5)c4c3)cc2)CC1` are 1.32%, 1.21%, 3.09%, 21.6% (active) and -14.8%.
On to `CCCCCNC(=N)N/N=C/c1c[nH]c2ccc(OC)cc12` [tegaserod], for which the “inhibition” value is, setting by setting: (1 nM) -2.52%; (8.33 nM) -0.54%; (100 nM) -3.2%; (833.33 nM) -3.82%; (10000 nM) -1.44%.
The matching figures for `CC(=O)Nc1nc2c(Oc3cc(-c4ccc(C(F)(F)F)cc4)ncn3)cccc2s1`: 1.07%, 0.66%, 2.03%, 2.31% and 1.83%.
The matching figures for `O=C(NC[C@H](O)CN1CCc2ccccc2C1)c1cc(NC2COC2)ncn1`: -3.14%, -1.3%, -2.1%, -3.82% and -1.65%.
The matching figures for `CCOc1ccc2ccccc2c1C(=O)N[C@@H]1C(=O)N2[C@@H]1SC(C)(C)[C@@H]2C(=O)O` [nafcillin]: -2.44%, 1.27%, -1.26%, -1.73% and -0.95%.
With `O=C1N(c2ccccc2)c2ccccc2C1(Cc1ccncc1)Cc1ccncc1` [linopirdine], the “inhibition” value (1 nM) is 2.06%; the “inhibition” value (8.33 nM) is 0.32%; the “inhibition” value (100 nM) was 1.23%; the “inhibition” value (833.33 nM) is -0.29%; the “inhibition” value (10000 nM) is 1.14%.
Consider `CCOC(=O)[C@@H](N)CCC(=O)N[C@@H](CSCc1ccccc1)C(=O)N[C@@H](C(=O)OCC)c1ccccc1` [ezatiostat], for which the “inhibition” value by setting is: (1 nM) -0.49%; (8.33 nM) 0.28%; (100 nM) 1.7%; (833.33 nM) 2.71%; (10000 nM) 0.41%.
As for `COC(=O)C1=C(C)NC(C)=C(C(=O)OC/C=C/c2ccccc2)C1c1cccc([N+](=O)[O-])c1` (stereo not given) [pranidipine], the “inhibition” value is 1.87% (1 nM); 0.47% (8.33 nM); -0.57% (100 nM); 1.4% (833.33 nM); 8.67% (10000 nM).
The matching figures for `CN(C)c1ccccc1CN1CCCN(Cc2ccccc2N(C)C)C1c1ccncc1`: 0.09%, 1.84%, 0.14%, 0.48% and 21% (active).
In the same order, the values of `Cc1[nH]c(=O)c(C#N)cc1-c1ccc2nccn2c1` [olprinone] are -2.15%, 1.36%, 0.52%, 0.56% and -0.84%.
In the same order, the values of `NC(=O)c1ncn([C@@H]2O[C@H](CO)[C@@H](O)[C@H]2O)c1O` [mizoribine] are -1.24%, -0.82%, 0.9%, 0.29% and -1.77%.
For `CC[C@H](C)[C@H](NC(=O)[C@H](Cc1ccc(O)cc1)NC(=O)[C@@H](NC(=O)[C@H](CCCNC(=N)N)NC(=O)[C@@H](N)CC(=O)O)C(C)C)C(=O)N[C@@H](Cc1c[nH]cn1)C(=O)N1CCC[C@H]1C(=O)O`, the “inhibition” value (1 nM) is -1.39%; the “inhibition” value (8.33 nM) is 1.3%; the “inhibition” value (100 nM) was 0.18%; the “inhibition” value (833.33 nM) was -0.77%; the “inhibition” value (10000 nM) is 2.67%.
In the same order, the values of `NNC(=O)CN1C(=O)CN=C(c2ccccc2)c2cc(Br)ccc21` [gidazepam] are 0.8%, 2.74%, 1.83%, 2.01% and 3.71%.
The matching figures for `C#CCC(Cc1cnc2nc(N)nc(N)c2n1)c1ccc(C(=O)N[C@@H](CCC(=O)O)C(=O)O)cc1` (stereo not given in full) [pralatrexate]: 1.9%, -0.71%, -3.9%, -4.99% and -6.91%.
The matching figures for `Cc1ncc[nH]1` [2-methylimidazole]: -0.11%, 1.86%, 0.89%, -3.06% and 0.33%.
In the case of `CCCCC(=O)OCC(=O)[C@]1(O)Cc2c(O)c3c(c(O)c2[C@@H](O[C@H]2C[C@H](NC(=O)C(F)(F)F)[C@H](O)[C@H](C)O2)C1)C(=O)c1c(OC)cccc1C3=O` [valrubicin], the “inhibition” value runs as follows: (1 nM) -0.61%; (8.33 nM) 0.16%; (100 nM) -0.18%; (833.33 nM) 0.06%; (10000 nM) -1.25%.
In the same order, the values of `CN1C(=O)c2c(nn(Cc3ccc(-c4cccc(F)n4)cc3)c2Nc2ccccc2)N2C1=N[C@@H]1CCC[C@@H]12` are 0.59%, 1.65%, 2.18%, 3.15% and 0.62%.
The matching figures for `Nc1nc2c(c(N3CCNCC3)n1)CCC1=C2[C@@H]2CCCC[C@@H]2O1`: 1.61%, 0.48%, 1.56%, 2.05% and -2.01%.
In the same order, the values of `C[C@H]1O[C@@H](O[C@H]2[C@@H](O)C[C@H](O[C@H]3[C@@H](O)C[C@H](O[C@H]4CC[C@@]5(C)[C@H](CC[C@@H]6[C@@H]5C[C@@H](O)[C@]5(C)[C@@H](C7=CC(=O)OC7)CC[C@]65O)C4)O[C@@H]3C)O[C@@H]2C)C[C@H](O)[C@@H]1O` [digoxin] are -0.14%, -0.96%, -7.12%, -13.3% and -14.5%.

For the origin of these results see the supplement of paper PMC13380429.
